Laboratory results published in PubChem BioAssay (Tox21).
Inconclusive results are not listed. Active and inactive are the calls of the source. Unless noted, calls follow the shape of the dose curve; as a rule, active = well fitted curve in the direction sought with a large enough effect in the repeat runs; inconclusive = weak or mixed curves; inactive = no such curve, though single readings can be large; an effect the other way counts as inactive or inconclusive.

Tests used:
[1] = qHTS assay to identify small molecule antagonists of the thyroid receptor (TR) signaling pathway - cell viability counter screen (AID 743064); also: nearly all actives have a fitted effect of over 50% in size
Procedure, shortened: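 Fluorescence from CellTiter-Fluor, added after 23.5 h exposure at 37 °C, reported viability of GH3.TRE-Luc cells co-treated with compound and 1 nM T3. Measured in the same wells as the luciferase TR readout.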

[2] = qHTS assay to identify small molecule antagonists of the thyroid receptor (TR) signaling pathway (AID 743065); also: series mostly up to about 70 µM; nearly all actives have a fitted effect of over 55% in size
Procedure, shortened: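 GH3.TRE-Luc rat pituitary cells carrying two TR response elements driving luciferase were plated for 4 h, given compound plus 1 nM T3 (final), and incubated 23.5 h at 37 C. ONE-Glo luminescence measured reporter inhibition; CellTiter-Fluor fluorescence tracked cytotoxicity.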

[3] = test system: thyroid hormone receptor (rat, GH3 cells); assay: qHTS assay to identify small molecule agonists of the thyroid receptor (TR) signaling pathway (AID 743066; calls by dose curve; also: potency is read from the fitted curve at half-maximal effect)
[4] = biological target: Estrogen receptor (Homo sapiens) (UniProt P03372); assay: qHTS assay to identify small molecule antagonists of the estrogen receptor alpha (ER-alpha) signaling pathway (AID 743069; active = well fitted curve in the direction sought with a large enough effect in the signal ratio in the repeat runs, not every such curve was filed as active; the % refers to the signal ratio)
Estrogen receptor (Homo sapiens), sequence (P03372 whole entry, looked up): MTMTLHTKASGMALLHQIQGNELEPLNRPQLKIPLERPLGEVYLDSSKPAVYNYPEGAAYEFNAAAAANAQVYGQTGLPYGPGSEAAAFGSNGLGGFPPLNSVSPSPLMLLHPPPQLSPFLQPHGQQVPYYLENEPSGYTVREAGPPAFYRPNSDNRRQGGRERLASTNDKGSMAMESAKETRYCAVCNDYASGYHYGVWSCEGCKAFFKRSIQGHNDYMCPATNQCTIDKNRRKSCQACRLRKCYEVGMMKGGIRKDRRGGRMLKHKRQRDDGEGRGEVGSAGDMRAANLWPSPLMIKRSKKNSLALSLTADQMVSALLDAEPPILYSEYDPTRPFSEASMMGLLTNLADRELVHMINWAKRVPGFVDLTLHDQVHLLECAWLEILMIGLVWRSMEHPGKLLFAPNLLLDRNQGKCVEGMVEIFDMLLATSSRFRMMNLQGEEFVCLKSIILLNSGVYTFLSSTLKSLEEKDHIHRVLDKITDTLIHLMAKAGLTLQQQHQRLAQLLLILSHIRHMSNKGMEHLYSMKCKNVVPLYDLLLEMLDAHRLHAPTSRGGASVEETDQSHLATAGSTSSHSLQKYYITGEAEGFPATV
Procedure, shortened: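 Estradiol-stimulated ER-alpha-UAS-bla HEK293 cells, 18 hr compound exposure at 37C. LiveBLAzer B/G substrate, 2 hr RT, fluorescence read.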

[5] = qHTS assay to identify small molecule antagonists of the estrogen receptor alpha (ER-alpha) signaling pathway - cell viability counter screen (AID 743074; calls by dose curve;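 also: HEK293 cells carrying ER-alpha-UAS-bla reporter stimulated with 17beta-estradiol; nearly all actives have a fitted effect of over 45% in size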)
[6] = biological target: Estrogen receptor (Homo sapiens) (UniProt P03372); assay: qHTS assay to identify small molecule agonists of the estrogen receptor alpha (ER-alpha) signaling pathway (AID 743075; calls by dose curve;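 also: HEK293 GripTite cells with ER-alpha and UAS-driven beta-lactamase reporter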)
[7] = biological target: Estrogen receptor (Homo sapiens) (UniProt P03372); assay: qHTS assay to identify small molecule agonists of the estrogen receptor alpha (ER-alpha) signaling pathway using the BG1 cell line (AID 743079); also: nearly all actives have a fitted effect of over 20% in size
[8] = qHTS assay to identify small molecule antagonists of the estrogen receptor alpha (ER-alpha) signaling pathway using the BG1 cell line (AID 743080; calls by dose curve;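 also: BG1 cells stimulated with 17beta-estradiol alongside compound; series mostly up to about 70 µM; nearly all actives have a fitted effect of over 25% in size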)
Procedure, shortened: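 Readout is ONE-Glo luminescence, taken 30 min at room temperature after reagent addition, preceded by a CellTiter-Fluor viability read; BG1-Luc-4E2 cells had received compound and 17beta-estradiol for 21.5 h at 37 C.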

[9] = qHTS assay to identify small molecule antagonists of the estrogen receptor alpha (ER-alpha) signaling pathway using the BG1 cell line - cell viability counter screen (AID 743081);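 also: compound given together with 17beta-estradiol as the ER stimulus; series mostly up to about 70 µM; nearly all actives have a fitted effect of over 45% in size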
Aromatase (Homo sapiens) = Aromatase (Homo sapiens) (UniProt P11511); assay: qHTS assay to identify aromatase inhibitors (AID 743083); also: series mostly up to about 70 µM; nearly all actives have a fitted effect of over 55% in size
Aromatase (Homo sapiens), sequence (P11511 whole entry, looked up): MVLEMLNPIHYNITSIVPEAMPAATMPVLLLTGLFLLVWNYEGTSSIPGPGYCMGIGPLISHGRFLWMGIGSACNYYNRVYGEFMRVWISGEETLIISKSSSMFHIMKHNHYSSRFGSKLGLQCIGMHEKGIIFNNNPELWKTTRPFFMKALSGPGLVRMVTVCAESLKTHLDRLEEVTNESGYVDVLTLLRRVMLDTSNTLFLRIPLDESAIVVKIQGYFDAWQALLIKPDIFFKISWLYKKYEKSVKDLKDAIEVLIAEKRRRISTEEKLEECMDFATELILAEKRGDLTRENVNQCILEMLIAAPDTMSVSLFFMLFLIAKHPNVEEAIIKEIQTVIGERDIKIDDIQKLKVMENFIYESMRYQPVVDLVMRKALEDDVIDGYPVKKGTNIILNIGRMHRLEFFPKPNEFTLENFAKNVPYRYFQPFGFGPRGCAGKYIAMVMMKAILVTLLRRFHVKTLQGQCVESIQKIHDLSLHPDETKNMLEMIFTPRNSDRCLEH

[10] = qHTS assay to identify aromatase inhibitors - cell viability counter screen (AID 743084);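 also: cells stimulated with testosterone during compound exposure; nearly all actives have a fitted effect of over 55% in size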
[11] = biological target: Aryl hydrocarbon receptor (Homo sapiens) (UniProt P35869); assay: qHTS assay to identify small molecule that activate the aryl hydrocarbon receptor (AhR) signaling pathway (AID 743085); also: nearly all actives have a fitted effect of over 15% in size; also: potency is read from the fitted curve at half-maximal effect;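 as to activation: HG2L7.5c1 human HepG2 liver cells with stably integrated DRE-driven firefly reporter; series mostly up to about 70 µM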
Aryl hydrocarbon receptor (Homo sapiens), sequence (P35869 whole entry, looked up): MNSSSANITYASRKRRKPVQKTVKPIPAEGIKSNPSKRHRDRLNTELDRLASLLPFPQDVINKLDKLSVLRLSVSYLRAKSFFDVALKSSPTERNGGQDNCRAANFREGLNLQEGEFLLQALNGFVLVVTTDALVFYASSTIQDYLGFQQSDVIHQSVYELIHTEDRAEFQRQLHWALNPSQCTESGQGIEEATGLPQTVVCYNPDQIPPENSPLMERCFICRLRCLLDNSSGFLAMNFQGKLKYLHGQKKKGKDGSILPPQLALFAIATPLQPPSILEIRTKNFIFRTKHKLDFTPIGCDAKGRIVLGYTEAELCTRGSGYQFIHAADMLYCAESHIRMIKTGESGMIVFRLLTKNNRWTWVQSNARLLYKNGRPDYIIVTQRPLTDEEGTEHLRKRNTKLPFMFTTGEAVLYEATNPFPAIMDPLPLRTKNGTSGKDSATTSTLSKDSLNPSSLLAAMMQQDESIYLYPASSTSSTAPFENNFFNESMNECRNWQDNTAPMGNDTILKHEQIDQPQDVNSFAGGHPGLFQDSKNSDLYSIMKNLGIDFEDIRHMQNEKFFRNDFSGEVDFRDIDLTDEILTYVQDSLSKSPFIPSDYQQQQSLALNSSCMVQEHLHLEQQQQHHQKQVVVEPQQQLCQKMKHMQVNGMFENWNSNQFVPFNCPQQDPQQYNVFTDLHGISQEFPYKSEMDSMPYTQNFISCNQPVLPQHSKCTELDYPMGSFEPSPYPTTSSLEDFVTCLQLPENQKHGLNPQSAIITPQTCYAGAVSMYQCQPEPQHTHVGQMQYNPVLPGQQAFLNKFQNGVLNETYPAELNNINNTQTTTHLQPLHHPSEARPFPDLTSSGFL
Procedure, shortened: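 Cell line HG2L7.5c1 (human hepatoma, 20× DRE-luc). Plated, 5 h 37C, compound/DMSO added, 24 h 37C. CellTiter-Fluor 30 min 37C → fluorescence; then ONE-Glo 30 min RT → luminescence.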

[12] = biological target: Peroxisome proliferator-activated receptor gamma (Homo sapiens) (UniProt P37231); assay: qHTS assay to identify small molecule agonists of the peroxisome proliferator-activated receptor gamma (PPARg) signaling pathway (AID 743094; active = well fitted activation curve with a large enough effect in the signal ratio in the repeat runs, not every such curve was filed as active; the % refers to the signal ratio)
Peroxisome proliferator-activated receptor gamma (Homo sapiens), sequence (P37231 whole entry, looked up): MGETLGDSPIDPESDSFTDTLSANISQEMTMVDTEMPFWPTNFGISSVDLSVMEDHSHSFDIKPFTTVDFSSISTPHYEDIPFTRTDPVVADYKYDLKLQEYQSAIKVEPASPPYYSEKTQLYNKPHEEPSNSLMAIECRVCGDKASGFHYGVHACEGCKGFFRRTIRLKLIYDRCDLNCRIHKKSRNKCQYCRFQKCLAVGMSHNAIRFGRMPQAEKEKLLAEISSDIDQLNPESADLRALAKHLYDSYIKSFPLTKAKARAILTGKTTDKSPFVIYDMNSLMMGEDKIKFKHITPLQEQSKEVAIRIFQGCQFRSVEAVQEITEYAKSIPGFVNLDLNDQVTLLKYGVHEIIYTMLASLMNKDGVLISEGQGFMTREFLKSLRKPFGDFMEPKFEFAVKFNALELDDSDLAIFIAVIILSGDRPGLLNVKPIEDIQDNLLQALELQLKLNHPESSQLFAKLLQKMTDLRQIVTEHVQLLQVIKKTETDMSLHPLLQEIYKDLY
Procedure, shortened: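 Following 5 h plating at 37C, PPARg-bla HEK293H cells receive compound or DMSO for 17 h; fluorescence intensity is recorded after LiveBLAzer B/G loading for 1 h at room temperature.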

[13] = biological target: Peroxisome proliferator-activated receptor gamma (Homo sapiens) (UniProt P37231); assay: qHTS assay to identify small molecule antagonists of the peroxisome proliferator-activated receptor gamma (PPARg) signaling pathway (AID 743191; calls by dose curve; also: series mostly up to about 63 µM; nearly all actives have a fitted effect of over 30% in size)
Procedure, shortened: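 GeneBLAzer PPARg UAS-bla HEK293H cells carrying a UAS-driven beta-lactamase reporter were plated at 3000 cells/well, preincubated 5 h at 37C, then given compound for 17 h at 37C; LiveBLAzer B/G FRET substrate was read after 1 h at room temperature.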

[14] = qHTS assay to identify small molecule antagonists of the peroxisome proliferator-activated receptor gamma (PPARg) signaling pathway - cell viability counter screen (AID 743194); also: nearly all actives have a fitted effect of over 55% in size
Procedure, shortened: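 PPARg-UAS-bla HEK293H cells were plated, rested 5 h at 37 C, then treated with compounds plus rosiglitazone (50 nM final) for 17 h at 37 C; viability was then read by CellTiter-Glo luminescence after 30 min at room temperature.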

[15] = qHTS assay for small molecule agonists of the antioxidant response element (ARE) signaling pathway - cell viability counter screen (AID 743203; calls by dose curve; also: nearly all actives have a fitted effect of over 55% in size)
Procedure, shortened: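 Compounds in DMSO were pinned onto ARE-bla HepG2 cells plated 5 hrs earlier at 2,000 cells/well. Sixteen hours later at 37C/5% CO2, CellTiter-Glo was added and luminescence measured after 30 min at room temperature.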

[16] = qHTS assay for small molecule activators of the heat shock response signaling pathway - cell viability counter screen (AID 743209); also: nearly all actives have a fitted effect of over 50% in size
Procedure, shortened: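 Counter screen for cytotoxicity in HeLa HSE-bla reporter cells. Treatment was 5 h at 37 C; viability was detected by luminescent ATP assay (CellTiter-Glo) in the same wells as the beta-lactamase read.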

[17] = qHTS assay for small molecule activators of the heat shock response signaling pathway (AID 743210; active = well fitted activation curve with a large enough effect in the signal ratio in the repeat runs, with a control signal flat, not every such curve was filed as active; the % refers to the signal ratio;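 also: HeLa cells with beta-lactamase reporter driven by heat shock elements; series mostly up to about 63 µM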)
Procedure, shortened: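 Reporter gene assay: HeLa cells stably bearing an HSE-bla construct, compound treatment 5 h at 37 C, LiveBLAzer substrate 2.5 h at RT, fluorescence intensity.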

[18] = qHTS assay to identify small molecule that activate the aryl hydrocarbon receptor (AhR) signaling pathway - cell viability counter screen (AID 743086);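 also: HepG2 liver cells carrying the AhR DRE luciferase reporter; series mostly up to about 70 µM; nearly all actives have a fitted effect of over 45% in size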
Procedure, shortened: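 HepG2-AhR-luc (HG2L7.5c1) cells, 4000/well, were preincubated 5 h at 37C, exposed to compound in qHTS format for 24 hr at 37C, then given CellTiter-Fluor for 30 min; viability was read as fluorescence in the reporter wells.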

[19] = qHTS assay for small molecule agonists of the antioxidant response element (ARE) signaling pathway (AID 743202; active = well fitted activation curve with a large enough effect in the signal ratio in the repeat runs, not every such curve was filed as active; the % refers to the signal ratio)
Procedure, shortened: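 Compounds delivered in DMSO to ARE-bla HepG2 cells (2,000 cells/well, pre-incubated 5 h) and left 16 h at 37 C. LiveBLAzer B/G FRET substrate then added for 2 h at RT before fluorescence reading.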
% is scaled to controls: 0 for no effect and ±100 for the full control effect.

CCCCCCCCCCC
active: Potency [3] 54.5 µM
inactive: Potency [1] | Potency [2] | Potency [4] | Potency [5] | Potency [6] | Potency [7] | outcome [8] | outcome [9] | outcome (Aromatase (Homo sapiens)) | Potency [10] | Potency [11] | outcome [12] | Potency [13] | outcome [14] | outcome [15] | outcome [16] | outcome [17]

COc1ccc(NS(=O)(=O)c2ccc(N)cc2)nn1
inactive: Potency [1] | Potency [2] | Potency [3] | Potency [4] | Potency [5] | Potency [6] | Potency [7] | outcome [8] | outcome [9] | outcome (Aromatase (Homo sapiens)) | Potency [10] | Potency [11] | Potency [18] | outcome [14] | Potency [19] | outcome [15] | outcome [16] | outcome [17]

CC(Cl)COP(=O)(OCC(C)Cl)OCC(C)Cl (stereo not drawn)
inactive: Potency [1] | Potency [2] | Potency [3] | Potency [4] | Potency [5] | Potency [6] | Potency [7] | outcome [8] | outcome [9] | outcome (Aromatase (Homo sapiens)) | Potency [10] | Potency [11] | outcome [12] | Potency [13] | outcome [14] | Potency [19] | outcome [16] | outcome [17]

CC(C)(c1ccc(Oc2ccc3c(c2)C(=O)OC3=O)cc1)c1ccc(Oc2ccc3c(c2)C(=O)OC3=O)cc1
inactive: Potency [1] | Potency [2] | Potency [3] | Potency [4] | Potency [5] | Potency [6] | Potency [7] | outcome [8] | outcome [9] | outcome (Aromatase (Homo sapiens)) | Potency [10] | Potency [11] | Potency [18] | outcome [12] | outcome [14] | Potency [19] | outcome [15] | outcome [16] | outcome [17]

CN=C(NC#N)NCCSCc1csc(N=C(N)N)n1
inactive: Potency [1] | Potency [2] | Potency [3] | Potency [4] | Potency [5] | Potency [6] | Potency [7] | outcome [8] | outcome [9] | outcome (Aromatase (Homo sapiens)) | Potency [10] | Potency [11] | Potency [18] | outcome [12] | outcome [14] | Potency [19] | outcome [15] | outcome [16] | outcome [17]

CCN(CCC#N)c1ccccc1
inactive: Potency [1] | Potency [2] | Potency [3] | Potency [4] | Potency [5] | Potency [6] | Potency [7] | outcome [8] | outcome [9] | outcome (Aromatase (Homo sapiens)) | Potency [10] | Potency [11] | outcome [12] | Potency [13] | outcome [14] | outcome [16] | outcome [17]

Cc1cc(C)cc([N+](=O)[O-])c1
inactive: Potency [1] | Potency [2] | Potency [3] | Potency [4] | Potency [5] | Potency [6] | Potency [7] | outcome [8] | outcome [9] | outcome (Aromatase (Homo sapiens)) | Potency [10] | Potency [11] | outcome [12] | outcome [14] | Potency [19] | outcome [15] | outcome [16] | outcome [17]

Cc1c(C(C)C)c(=O)n(-c2ccccc2)n1C
inactive: Potency [1] | Potency [2] | Potency [3] | Potency [4] | Potency [5] | Potency [6] | Potency [7] | outcome [8] | outcome [9] | outcome (Aromatase (Homo sapiens)) | Potency [10] | Potency [11] | outcome [12] | Potency [13] | outcome [14] | Potency [19] | outcome [16] | outcome [17]

CC(=O)Nc1ncc([N+](=O)[O-])s1
inactive: Potency [1] | Potency [2] | Potency [3] | Potency [4] | Potency [5] | Potency [6] | Potency [7] | outcome [8] | outcome [9] | outcome (Aromatase (Homo sapiens)) | Potency [10] | Potency [11] | outcome [12] | Potency [13] | outcome [14] | outcome [15] | outcome [16] | outcome [17]

Nc1cc(Cl)cc(S(=O)(=O)O)c1O
inactive: Potency [1] | Potency [2] | Potency [3] | Potency [4] | Potency [5] | Potency [6] | Potency [7] | outcome [8] | outcome [9] | outcome (Aromatase (Homo sapiens)) | Potency [10] | Potency [11] | Potency [18] | outcome [12] | outcome [14] | outcome [15] | outcome [16] | outcome [17]

Cc1cccc(Nc2ccncc2S(=O)(=O)NC(=O)NC(C)C)c1
inactive: Potency [1] | Potency [2] | Potency [3] | Potency [4] | Potency [5] | Potency [6] | Potency [7] | outcome [8] | outcome [9] | outcome (Aromatase (Homo sapiens)) | Potency [10] | Potency [11] | Potency [13] | outcome [14] | Potency [19] | outcome [15] | outcome [16] | outcome [17]

COC(=O)CCC(=O)O
inactive: Potency [1] | Potency [2] | Potency [3] | Potency [4] | Potency [5] | Potency [6] | Potency [7] | outcome [8] | outcome [9] | outcome (Aromatase (Homo sapiens)) | Potency [10] | Potency [11] | outcome [12] | Potency [13] | outcome [14] | outcome [16] | outcome [17]

COc1cccc2sc(N)nc12
active: Potency [11] 27.5 µM
inactive: Potency [1] | Potency [2] | Potency [3] | Potency [4] | Potency [5] | Potency [6] | Potency [7] | outcome [8] | outcome [9] | outcome (Aromatase (Homo sapiens)) | Potency [10] | Potency [18] | outcome [12] | Potency [19] | outcome [15] | outcome [16] | outcome [17]

Nc1ccc(/C=C/c2ccc(N)cc2S(=O)(=O)O)c(S(=O)(=O)O)c1
inactive: Potency [1] | Potency [2] | Potency [3] | Potency [4] | Potency [5] | Potency [6] | Potency [7] | outcome [8] | outcome [9] | outcome (Aromatase (Homo sapiens)) | Potency [10] | Potency [11] | activity change, negative = cytotoxicity [14] -0.597% [at 0.55 µM] | activation [19] -8.26% [at 0.756 µM] | viability change, negative = cytotoxic [15] -11% [at 0.756 µM] | activity change, negative = cytotoxicity [16] 6.28% [at 0.55 µM]

CC(C)(C)c1ccc(C=O)cc1
inactive: Potency [1] | Potency [2] | Potency [3] | Potency [4] | Potency [5] | Potency [6] | Potency [7] | outcome [8] | outcome [9] | outcome (Aromatase (Homo sapiens)) | Potency [10] | Potency [11] | Potency [18] | outcome [12] | outcome [14] | Potency [19] | outcome [15] | outcome [16] | outcome [17]

CCCCCCCCCCCCOC(C)=O
inactive: Potency [1] | Potency [2] | Potency [3] | Potency [4] | Potency [5] | Potency [6] | Potency [7] | outcome [8] | outcome [9] | outcome (Aromatase (Homo sapiens)) | Potency [10] | Potency [11] | outcome [12] | Potency [13] | outcome [14] | Potency [19] | outcome [15] | outcome [16] | outcome [17]
